Source: PubChem (National Center for Advancing Translational Sciences (NCATS))
PLK1 PBD inh – blocks phosphopeptide binding to human PLK1 polo-box domain | Plk1 PBD binding of FITC phosphopeptide, fluorescence polarization | AID 720504 | Potency, µM, most hits filed as inhibitors | 2.8% of 360,000 active; also: series mostly up to about 57 µM; nearly all actives have a fitted effect of over 65% in size
Target sequence (P53350 whole entry, looked up, the tested form may be a part): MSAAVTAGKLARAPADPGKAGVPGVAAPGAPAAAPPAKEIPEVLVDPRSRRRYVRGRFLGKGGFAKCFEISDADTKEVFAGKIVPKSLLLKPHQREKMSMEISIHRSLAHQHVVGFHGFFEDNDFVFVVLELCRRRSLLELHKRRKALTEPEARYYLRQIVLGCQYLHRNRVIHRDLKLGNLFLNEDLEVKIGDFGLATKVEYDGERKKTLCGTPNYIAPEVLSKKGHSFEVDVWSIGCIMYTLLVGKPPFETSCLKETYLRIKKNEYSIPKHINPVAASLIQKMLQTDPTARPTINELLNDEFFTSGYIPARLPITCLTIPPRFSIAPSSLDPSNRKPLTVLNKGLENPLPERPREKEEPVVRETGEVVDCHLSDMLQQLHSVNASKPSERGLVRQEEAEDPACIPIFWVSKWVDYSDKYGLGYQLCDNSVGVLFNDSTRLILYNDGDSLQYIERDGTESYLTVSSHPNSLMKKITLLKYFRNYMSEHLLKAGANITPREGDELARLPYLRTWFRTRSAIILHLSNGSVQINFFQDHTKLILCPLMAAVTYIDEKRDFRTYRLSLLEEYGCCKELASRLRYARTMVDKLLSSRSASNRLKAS
BAZ2B inh – BAZ2B (human) inhibition. Potency, µM (titrated, usually from 114 µM), most hits filed as inhibitors. AlphaScreen BAZ2B-H3K14Ac peptide displacement. Q9UIF8. 4.4% of 360,000 active; also: nearly all actives have a fitted effect of over 60% in size
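Protein-peptide AlphaScreen: BAZ2B 50 nM, b-H3K14Ac 50 nM, 1x PBS pH 7.4 + 0.01% Tween-20. Preincubation 30 min RT; cpd 30 min RT (top 110 uM); beads 20 min RT, light-protected.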
VDR inh – vitamin D3 receptor (human) inhibition | P11473 | VDR-SRC2-3 peptide fluorescence polarization, 2 h | Potency, µM, hits mostly inhibitors | 0.93% of 400,000 active
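Fluorescence polarization assay of small-molecule disruption of VDR binding to coregulator peptide SRC2-3. Compounds and controls pin-transferred, then read after 2 h incubation at ambient room temperature.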
G9a block – inhibitors of human histone lysine methyltransferase G9a | Q96KQ7 | Potency, µM (titrated, usually from 102 µM), hits mostly inhibitors | AID 504332 | 8.8% of 350,000 active | G9a H3K9 monomethylation, AlphaScreen, 2 h; also: nearly all actives have a fitted effect of over 75% in size
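Readings reflect AlphaScreen signal from monomethyl-H3K9 antibody detection. HMT at 20 nM; substrate b-H3K9 500 nM; cofactor SAM 20 uM; 2 h RT reaction; compounds tested as titrations in qHTS with 15 min preincubation.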
JMJD2A Tudor – blocks the human JMJD2A Tudor domain; O75164; Potency, µM (highest dose often 114 µM), most hits filed as inhibitors; 4.4% of 390,000 active; AID 504339; AlphaScreen JMJD2A-Tudor / H3K4me3 peptide binding; also: nearly all actives have a fitted effect of over 50% in size
HP1b chromo inh – blocks HP1-beta chromodomain binding to methylated histone tails. AlphaScreen HP1-beta / biotin-H3K9me3 peptide binding. Potency, µM (highest dose often 114 µM), most hits filed as inhibitors. 0.56% of 390,000 active; also: nearly all actives have a fitted effect of over 70% in size
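AlphaScreen: HP1-beta (50 nM) preformed 30 min with biotin-H3(1-18)K9me3 peptide (50 nM) in PBS pH 7.4, 0.01% Tween-20. Compound added for 30 min at RT, then streptavidin donor/nickel chelate acceptor beads (10 ug/mL) for 30 min.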
A number is an active result; – = inactive; ? = inconclusive; · = not tested or not shown; [ ] = remark or other dose. Compounds with a hit are over-represented: about 11% of the library has one in this group of screens. Calls follow the shape of the dose curve; as a rule, active = well fitted curve in the direction sought with a large enough effect; inconclusive = small, poorly fitted or top-dose-only effect, or another doubt; inactive = no such curve, though single readings can be large; an effect the other way counts as inactive or inconclusive.

SMILES | PLK1 PBD inh | BAZ2B inh | VDR inh | G9a block | JMJD2A Tudor | HP1b chromo inh
COc1ccc(N2CCN(c3oc(-c4ccccc4OC)nc3C#N)CC2)cc1 | – | 8.9µM | – | 2.5µM | 13µM | ?
COC(=O)C(NNc1ccc(F)cc1)(NC(=O)c1ccccc1)C(F)(F)F (stereo not drawn) | – | – | – | 25.1µM | – | –
COC(=O)C1=C(C)N(C2CCCCC2)C(=O)/C1=C\c1cccs1 | – | 3.2µM | – | 3.2µM | ? | –
CCN1CCN(C(=O)C2CCN(Cc3cc(Cl)ccc3O)CC2)CC1 | – | ? | – | 10µM | 10µM | ?
[N-]=[N+]=NC[C@H](Cc1ccccc1)N1CC[C@@H](NC(=O)OCc2ccccc2)CCC1=O | – | – | – | – | – | –
CCOC(=O)c1[nH]cnc1C(=O)Nc1cccc(Cl)c1 | – | 89.1µM | – | ? | – | –
CCC(=O)Nc1ccc(O)cc1 | · | · | – | –[12.7 µM] | · | ·
Cc1cc(/C=C\c2ccccc2)nc2ccccc12 | – | – | – | – | – | –
CCOCCCn1c(-c2ccc(Cl)cc2)n[nH]c1=S | – | – | – | 1.78µM | 3.98µM | –
COc1cccc(Nc2nc(-c3sc(N)nc3C)cs2)c1 | ? | 40µM | – | ? | ? | ?
COc1ccc(Cl)cc1NC(=S)N(CCCN1CCOCC1)Cc1cn(C)c2ccccc12 | 6µM | ? | ? | 10µM | ? | ?
CN(C)S(=O)(=O)c1cccc(N=C2NN=C(c3ccccc3)CS2)c1 | ? | – | ? | 35µM | – | ?
C[C@@H](C(=O)OCC(=O)c1ccccc1)N1C(=O)C2CCCCC2C1=O (stereo partly drawn) | – | · | – | · | – | –
COc1cc(OC)cc(-c2c(Sc3ccccc3)c3cc(-c4ccc5c(c4)OCCO5)ccc3n2C)c1 | – | · | · | · | · | ·
Cc1cc2ccccn2c1C(=O)c1ccc(NN)c([N+](=O)[O-])c1 | – | 17.8µM | – | 10µM | 39.8µM | 31.6µM
O=C(O)C1=C(OCc2ccc(F)c(F)c2)C(=O)NCC1 | 27µM | – | 79µM | –[12.7 µM] | ? | –
CCn1c(=O)n(CC)c2cc(N3CCCC3)c(NC(=O)c3ccccc3C)cc21 | – | ? | – | 50µM | ? | –
CC(=O)CCc1ccc(OCCCCn2cncn2)cc1 | – | – | ? | ? | – | –
Cc1ccc2c(c1)N(CC(=O)Nc1ncccc1C)C(=O)C(C(C)C)O2 (stereo not drawn) | – | – | – | · | ? | –
CC(C)[C@H](NC(=O)C1CCN(S(=O)(=O)c2ccc(F)cc2)CC1)C(=O)NCc1ccco1 | 27µM | – | – | · | 35µM | –
CCN(CC)S(=O)(=O)c1cccc(-c2nnc(SCC(=O)NC3CCCCCCC3)n2N)c1 | – | – | – | – | – | –
CCc1ccc2occ(CC(=O)Nc3c(C(=O)c4ccc(C)cc4)oc4ccccc34)c2c1 | · | – | – | – | – | –
N#C/C(=C\c1ccccc1[N+](=O)[O-])c1nc(C2CC2)cs1 | – | 28.2µM | ? | 20µM | 31.6µM | ?
Nn1c(=O)c2ccccc2n2c(SCc3ccc(C(F)(F)F)cc3)nnc12 | ? | – | – | 3.98µM | – | –
O=C1NC(Cc2ccc(O)cc2)c2nc3cc(Cl)ccc3c(=O)n2-c2cc(Cl)ccc21 (stereo not drawn) | – | · | – | · | – | –
SMILES | PLK1 PBD inh | BAZ2B inh | VDR inh | G9a block | JMJD2A Tudor | HP1b chromo inh
Cc1ccc(S(C)(=O)=O)cc1C(=O)Nc1ccc(S(=O)(=O)Nc2nccs2)cc1 | – | – | – | –[12.7 µM] | – | –
O=C(Nc1cc(Cl)cc(Cl)c1)c1ccc(F)c(S(=O)(=O)NC2CCCCC2)c1 | · | – | – | – | – | –
Cc1cc(C)cc(N(CC(=O)N2CCn3c2nc2ccccc23)S(=O)(=O)c2c(C)noc2C)c1 | – | – | – | – | – | –
CC(C)c1ccc(NC(=O)c2ccc3snnc3c2)cc1 | – | – | – | – | – | –
COC(=O)/C=C/c1ccc2c(c1)S(=O)(=O)N(Cc1ccc(OC)cc1)[C@H]2CC(=O)OC | – | · | – | · | – | –
CC(=O)c1c(O)cc(=O)n(-c2ccccc2)c1-c1ccc(Cl)cc1 | – | – | – | – | – | –
O=C(COC(=O)CCCc1nc2ccccc2s1)Nc1ncc(Cl)cc1Cl | – | ? | – | ? | ? | –
Nc1ccn([C@@H]2O[C@H](CNCc3cnc(N4CCOCC4)nc3)[C@@H](O)[C@H]2O)c(=O)n1 | – | · | · | · | · | ·
O=C(CSc1nc2ccccc2s1)NCc1ccc2c(c1)OCO2 | ? | – | – | ? | – | –
Cc1ccc(N2C(=O)c3n[nH]c(C)c3C2c2cccnc2)cc1 (stereo not drawn) | – | – | – | 50.1µM | – | –
CCOc1ccc(C2C=C(c3ccc(C)cc3)Nc3nnnn32)cc1 (stereo not drawn) | 26.7µM | ? | – | 50.1µM | – | –
COC(=O)[C@H]1C[C@@H]1[C@H](NC(=O)c1ccccc1)c1ccccc1 | – | – | – | – | – | –
COCCCn1c(-c2ccccc2Cl)n[nH]c1=S | – | – | – | 2.24µM | 7.94µM | –
CC(C)CN(C(=O)COC(=O)CCc1nc2ccccc2s1)c1c(N)n(Cc2ccccc2)c(=O)[nH]c1=O | – | – | – | – | – | –
COC/C=C/C1=CC2=CC(=O)C(C)(O)C(=O)C2=CO1 (stereo not drawn) | · | · | – | · | · | ·
CC(=O)[C@@H]1[C@@H]2C(=O)N(c3ccc(F)c(Cl)c3)C(=O)[C@@H]2C2c3ccccc3C=CN21 (stereo partly drawn) | · | – | · | 6.31µM | · | ·
Cc1ccc(CN2C(=O)C3(c4ccccc42)N(c2cccc(F)c2)C(=O)CS3(=O)=O)cc1 (stereo not drawn) | · | – | – | ? | – | –
CCc1ccc(/C=C2/C(=O)N(C)C(=S)N2CC(=O)OC)s1 | ? | – | – | 35µM | – | –
COc1ccc(CCNC(=O)c2coc3ccccc3c2=O)cc1OC | – | – | – | – | – | –
O=C(NCCC1=CCCCC1)C(=O)NCC1OCCCN1S(=O)(=O)c1ccc(F)cc1 (stereo not drawn) | – | – | – | – | – | –
C=C(C)CNC(=S)N1CCNC(=O)C1CC(=O)OC (stereo not drawn) | – | – | – | ? | – | –
O/C(=C\c1nc2ccccc2nc1/C=C(\O)c1ccccc1)c1ccccc1 | ? | 4.5µM | 79µM | ? | ? | –
COc1ccc(NC2CCCN(Cc3cccc4cnccc34)C2)cc1 (stereo not drawn) | – | 44.7µM | – | 44.7µM | ? | –
Cc1cccc(CN2CCc3c([nH]c4ccccc34)C2)c1 | – | 50µM | – | 45µM | 20µM | 45µM
